Experimental findings from PubChem BioAssay are described below.

Where “and” joins values, the source holds several entries; their conditions need not be identical. Identical values can stand only once. Inconclusive results are not listed. Calls of active or inactive are those of the source. Unless noted, the limit is not given here; nearly all actives have AC50 up to about 26 µM.

A short description of assay [1]: growth inhibition of DIPG glioma cells, dose response, cell-based, SU-DIPG-XVII, MIPE5.0, CellTiter-Glo, qHTS (AID 1347060).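 As to AC50: cells exposed to compound for 48 hours before viability readout.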 To be noted: SU-DIPG-XVII viability, CellTiter-Glo ATP luminescence.
Assay [2] is described as follows: growth inhibition of DIPG glioma cells, dose response, cell-based, SU-DIPG-XIII, MIPE4.0, CellTiter-Glo, qHTS (AID 1347061; cut-off not given, nearly all actives have AC50 up to about 37 µM;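 also: cells exposed to compound for 48 hours before readout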). The settings on record: SU-DIPG-XIII viability, CellTiter-Glo ATP luminescence.
The nature of assay [3]: growth inhibition of DIPG glioma cells, dose response, cell-based, JHH-DIPG-1, MIPE4.0, CellTiter-Glo, qHTS (AID 1347062; cut-off not given, nearly all actives have AC50 up to about 27 µM;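 as to AC50: cells exposed to compound for two days before readout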). To be noted: JHH-DIPG-1 viability, CellTiter-Glo ATP luminescence.
Assay [4] in a line: growth inhibition of DIPG glioma cells, dose response, cell-based, SU-DIPG-IV, MIPE4.0, CellTiter-Glo, qHTS (AID 1347063; cut-off not given, nearly all actives have AC50 up to about 30 µM;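 also: compound exposure lasted 48 hours before the viability readout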). To be noted: SU-DIPG-IV viability, CellTiter-Glo ATP luminescence.
Assay [5] is described as follows: growth inhibition of DIPG glioma cells, dose response, cell-based, SU-DIPG-XIII, MIPE5.0, CellTiter-Glo, qHTS (AID 1347064; cut-off not given, nearly all actives have AC50 up to about 23 µM;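 as to AC50: cells exposed to compound for 48 hours before the viability read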). To be noted: SU-DIPG-XIII viability, CellTiter-Glo ATP luminescence.
The nature of assay [6]: viability loss in pontine glioma line – cell-based, SU-DIPG-XXV, MIPE5.0, CellTiter-Glo, qHTS, dose response (AID 1347065).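 Also: cells exposed to compound for 48 hours before ATP readout.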 To be noted: CellTiter-Glo ATP luminescence.
Assay [7] in a line: SU-DIPG-VI glioma cell viability, MIPE4.0 library, CellTiter-Glo luminescence, qHTS (AID 1347066; cut-off not given, nearly all actives have AC50 up to about 30 µM;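 also: cells exposed to compound for 48 hours before readout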). To be noted: CellTiter-Glo ATP luminescence.
Assay [8] is described as follows: JHH-DIPG-1 glioma cell viability, MIPE5.0 library, CellTiter-Glo luminescence, qHTS (AID 1347067).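 Also: cells exposed to compound for 48 hours before readout.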 The settings on record: JHH-DIPG-1 glioma viability, CellTiter-Glo ATP luminescence.
A short description of assay [9]: SU-DIPG-XXV glioma cell viability, MIPE5.0 library, qHTS (AID 1347068; cut-off not given, nearly all actives have IC50 up to about 30 µM;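 as to IC50: cells exposed to compound for 48 hours before viability readout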).
Assay [10] in a line: sensitizers of A549 cells to miR-34 induction, primary screen, imaging, A549 dox-inducible miR-34, nuclei and caspase counts (AID 1347080;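 active = compounds whose cell count with miR-34 switched on is under 0.7 times the count with it off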). To be noted: A549 miR-34 inducible, Hoechst nuclei count, 48 h.
Assay [11] is described as follows: modifiers of HSF1 nuclear foci, imaging, Selleck Cancer Library (AID 1347162; in the data active = plate-normalised HSF1 focus index below about 0.46). To be noted: human cells, at 10 µM; SSMD: measured here: HSF1 foci SSMD mean; cell count: measured here: cell number; plate-normalised HSF1 focus index: stronger effect = lower value.
Assay [12] can be described thus: survival rescue of mitochondrial mutant cells in low glucose, primary screen, MELAS cybrids, Rieske KO mouse fibroblasts, CellTiter-Glo (AID 1508586;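 active = mean z-score across replicates of 1.96 or higher in either the MELAS or the Rieske mutant cell line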;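 also: z relative to plate mean and SD of compound and empty wells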).
Assay [13] in a line: ovarian cancer cell viability with rucaparib, profiling panel, oncology-focused library, rucaparib conditional (AID 1508598;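 active = normalized viability below 100% at a tested concentration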). The settings on record: patient-derived ovarian cancer cells, CellTiter-Glo viability, 144 h, stronger effect = lower value.
Assay [14] in a line: viability rescue of complex I mutant cybrids, primary screen, cell-based, galactose medium, ATP luminescence (AID 1645843;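 active = z-score of at least 1.8 in each of two replicates, scored against plate mean and spread of sample wells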;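 also: positive z means more ATP and so rescue of galactose-driven cybrid death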). The settings on record: complex I mutant cybrid cells, 72 h, stronger effect = higher value.
Where [15] appears, read: stronger effect = lower value, cell number ratio, induced over uninduced.
The mark [16] stands for this setting: measured here: relative caspase fold change +Dox/-Dox.
Setting [17] is: measured here: total cells with miR-34 induction, stronger effect = lower value.
Setting [18] is: measured here: total cells without miR-34 induction.
Setting [19] is: MELAS cybrid survival, CellTiter-Glo 48 h, stronger effect = higher value.
Setting [20] is: Rieske KO mouse fibroblast survival, CellTiter-Glo 72 h.

On to `COc1ccc(S(=O)(=O)Nc2cc(-c3c(O)ccc4ccccc34)c(O)c3ccccc23)cc1`, for which the AC50 is 0.105 µM (active) in [1]; 13.2 µM (active) in assay [2]; 18.7 µM (active) in assay [3]; 7.43 µM (active) in [4]; 3.32 µM (active) in assay [5]; 2.35 µM (active) in [6]. In addition, the AC50 in assay [7] was 4.69 µM (active); in assay [8], 2.95 µM (active). Moreover, in assay [9], the compound was classed as inactive.

Take `CS(=O)(=O)c1cccc(CNc2nc(Nc3ccc4c(c3)CCC(=O)N4)ncc2C(F)(F)F)c1`: the AC50 in [1] is 6.61 µM (active); in assay [2], 18.7 µM (active); in assay [3] it was 16.6 µM (active); in assay [4], 18.7 µM (active); in assay [5] it was 8.33 µM (active); in assay [6], 4.68 µM (active). In addition, the results for the AC50 in assay [7] and in assay [8] were 16.6 µM (active) and 2.35 µM (active), respectively. Also, the half-maximal inhibitory concentration (IC50) in assay [9] was 8.33 µM (active). Further, the fold change in assay [10] (setting [15]) was 0.913 (inactive) and 0.835 (inactive); in assay [10] (setting [16]), 0.606 and 1.43. The cell count in assay [10] (setting [17]) was 1320 and 1930; in assay [10] (setting [18]), 1440 and 2320; in assay [11], 7540. Further, the SSMD in assay [11] is -1.44. Further, in assay [11], the plate-normalised HSF1 focus index was 0.911 (inactive). In addition, the results for the z-score in assay [12] (setting [19]), in assay [12] (setting [20]) and in assay [14] were -0.299 (inactive), -0.256 and -0.545 (inactive), respectively. The viability was 98.4% (active) in assay [13] (at 0.000305 µM, OCI-C5x cells, with rucaparib 10 µM, 100% = cells with rucaparib alone); 109% (inactive) in [13] (at 0.000305 µM, OCI-C5x cells, without rucaparib); 88.7% (active) in assay [13] (at 0.000305 µM, OCI-P5x cells, with rucaparib 20 µM, 100% = cells with rucaparib alone); 101% (inactive) in assay [13] (at 0.000305 µM, OCI-P5x cells, without rucaparib); 108% (inactive) in [13] (at 0.00122 µM, OCI-C5x cells, with rucaparib 10 µM, 100% = cells with rucaparib alone); 114% (inactive) in assay [13] (at 0.00122 µM, OCI-C5x cells, without rucaparib). Also, the viability in [13] (at 0.00122 µM, OCI-P5x cells, with rucaparib 20 µM, 100% = cells with rucaparib alone) is 84.8% (active); in assay [13] (at 0.00122 µM, OCI-P5x cells, without rucaparib), 106% (inactive); in [13] (at 0.00488 µM, OCI-C5x cells, with rucaparib 10 µM, 100% = cells with rucaparib alone) it was 113% (inactive); in assay [13] (at 0.00488 µM, OCI-C5x cells, without rucaparib) it was 112% (inactive); in [13] (at 0.00488 µM, OCI-P5x cells, with rucaparib 20 µM, 100% = cells with rucaparib alone), 93.9% (active); in assay [13] (at 0.00488 µM, OCI-P5x cells, without rucaparib) it was 109% (inactive). Also, the viability was 104% (inactive) in assay [13] (at 0.0195 µM, OCI-C5x cells, with rucaparib 10 µM, 100% = cells with rucaparib alone); 109% (inactive) in assay [13] (at 0.0195 µM, OCI-C5x cells, without rucaparib); 91.7% (active) in assay [13] (at 0.0195 µM, OCI-P5x cells, with rucaparib 20 µM, 100% = cells with rucaparib alone); 108% (inactive) in [13] (at 0.0195 µM, OCI-P5x cells, without rucaparib); 102% (inactive) in assay [13] (at 0.0781 µM, OCI-C5x cells, with rucaparib 10 µM, 100% = cells with rucaparib alone); 109% (inactive) in [13] (at 0.0781 µM, OCI-C5x cells, without rucaparib). In addition, the viability is 88% (active) in assay [13] (at 0.0781 µM, OCI-P5x cells, with rucaparib 20 µM, 100% = cells with rucaparib alone); 112% (inactive) in assay [13] (at 0.0781 µM, OCI-P5x cells, without rucaparib); 108% (inactive) in assay [13] (at 0.313 µM, OCI-C5x cells, with rucaparib 10 µM, 100% = cells with rucaparib alone); 116% (inactive) in assay [13] (at 0.313 µM, OCI-C5x cells, without rucaparib); 93.7% (active) in [13] (at 0.313 µM, OCI-P5x cells, with rucaparib 20 µM, 100% = cells with rucaparib alone); 115% (inactive) in assay [13] (at 0.313 µM, OCI-P5x cells, without rucaparib). For the same compound, the viability in assay [13] (at 1.25 µM, OCI-C5x cells, with rucaparib 10 µM, 100% = cells with rucaparib alone) was 113% (inactive); in assay [13] (at 1.25 µM, OCI-C5x cells, without rucaparib) it was 116% (inactive); in [13] (at 1.25 µM, OCI-P5x cells, with rucaparib 20 µM, 100% = cells with rucaparib alone) it was 75.9% (active); in [13] (at 1.25 µM, OCI-P5x cells, without rucaparib), 107% (inactive); in assay [13] (at 5 µM, OCI-C5x cells, with rucaparib 10 µM, 100% = cells with rucaparib alone), 56.8% (active); in [13] (at 5 µM, OCI-C5x cells, without rucaparib), 59.8% (active). Also, the viability is 44.7% (active) in [13] (at 5 µM, OCI-P5x cells, with rucaparib 20 µM, 100% = cells with rucaparib alone) and 74.7% (active) in [13] (at 5 µM, OCI-P5x cells, without rucaparib).

Take `CN1CCN(Cc2ccc(NC(=O)Nc3ccc(Oc4cc(NC(=O)C5CC5)ncn4)cc3)cc2C(F)(F)F)CC1`: the concentration at half-maximal activity (AC50) is 0.468 µM (active) in assay [1]; 5.9 µM (active) in assay [2]; 0.118 µM (active) in [3]; 0.235 µM (active) in assay [4]; 0.525 µM (active) in assay [5]; 0.417 µM (active) in assay [6]. The AC50 is 2.96 µM (active) in assay [7] and 0.372 µM (active) in assay [8]. Moreover, the IC50 in assay [9] is 0.417 µM (active).

On to `C[C@H](O)[C@@H]1C(=O)N2C(C(=O)O)=C(S[C@@H]3CN[C@H](CNS(N)(=O)=O)C3)[C@@H](C)[C@@H]12`, for which the compound was classed as inactive in assay [1], in [2], in assay [3], in assay [4], in [5] and in assay [6]. Further, the outcome in assay [7], in [8] and in [9] was inactive.

`OCCCNc1cc(-c2ccnc(Nc3cccc(Cl)c3)n2)ccn1`: the AC50 was 0.132 µM (active) in assay [1]; 0.148 µM (active) in assay [2]; 0.148 µM (active) in assay [3]; 0.0526 µM (active) in assay [4]; 0.0833 µM (active) in assay [5]; 0.132 µM (active) in [6]. Also, in assay [8], the AC50 is 0.118 µM (active). Further, in assay [7], the call was inactive. Also, in assay [9], the IC50 is 0.148 µM (active).

Consider `CC(C)(C)c1cc(C(=O)O)c(NC(=O)Nc2ccc3[nH]ncc3c2)s1`, for which the compound was called inactive in assay [1], in [2], in [3], in assay [4], in assay [5] and in assay [6]. Moreover, the compound was classed as inactive in [7], in assay [8] and in assay [9].

As to `C=C(C)[C@@H]1CC[C@]2(C)CC[C@]3(C)[C@H](CC[C@@H]4[C@@]5(C)CC[C@H](O)C(C)(C)[C@@H]5CC[C@]43C)[C@@H]12`, the compound was called inactive in assay [1], in [2], in assay [3], in assay [4], in assay [5] and in assay [6]. Further, the compound was classed as inactive in assay [7], in assay [8] and in assay [9].

As to `O=C(Nc1ccccc1Br)N[C@@H]1CCN(c2ccc(C(F)(F)F)cn2)C1`, the result in assay [1], in assay [2], in assay [3], in [4], in assay [5] and in [6] was inactive. Moreover, the call in assay [7], in [8] and in assay [9] was inactive.

With `CC[C@@H](C)[C@H](NC(=O)[C@H](CC1CCCCC1)NC(=O)c1ccno1)C(=O)N1CCC2(CCc3ccccc32)CC1`, the outcome in [1], in assay [2], in [3], in assay [4], in assay [5] and in assay [7] was inactive. Besides, the outcome in assay [8] and in [9] was inactive. In assay [6], the AC50 was 11.8 µM (active).

In the case of `CC1(C)SCCN(S(=O)(=O)c2ccc(OCC#CCO)cc2)[C@H]1C(=O)NO`, the compound was classed as inactive in assay [1], in assay [2], in [3], in [4], in assay [5] and in assay [6]. Further, the call in [7], in assay [8] and in assay [9] was inactive.

Take `COc1cc2nc(N3CCCN(C)CC3)nc(NC3CCN(Cc4ccccc4)CC3)c2cc1OC`: the concentration at half-maximal activity (AC50) was 10.5 µM (active) in [1]; 26.4 µM (active) in assay [2]; 7.43 µM (active) in assay [3]; 10.5 µM (active) in assay [4]; 13.2 µM (active) in [5]; 10.5 µM (active) in assay [6]. The values for the AC50 in [7] and in assay [8] were 9.35 µM (active) and 13.2 µM (active), respectively. Moreover, the IC50 in [9] is 11.8 µM (active). The fold change in [10] (setting [15]) was 0.884 (inactive) and 1.04 (inactive) and 1.01 (inactive); in assay [10] (setting [16]), 1.51 and 1.3 and 0.404. Besides, the cell count in assay [10] (setting [17]) was 672 and 5080 and 2320; in assay [10] (setting [18]) it was 760 and 4890 and 2300; in assay [11] it was 6820. In assay [11], this compound yielded an SSMD of 1.64. In addition, in assay [11], the plate-normalised HSF1 focus index is 1.1 (inactive). Also, the z-score in assay [12] (setting [19]) was -0.436 (inactive); in [12] (setting [20]), -1.67; in assay [14], -1.38 (inactive).
